According to PubChem BioAssay (Tox21):
Values joined by “and” are separate entries in the source; they are usually repeats but may differ in a detail not shown here. Equal entries are not always repeated. Records with an inconclusive call do not appear. Entries that show only a call come without a potency. Where a structure was tested more than once in an assay, its records may differ in their call. Active and inactive are the calls of the source. Calls follow the shape of the dose curve; as a rule, active = well fitted curve in the direction sought with a large enough effect in the repeat runs; inconclusive = weak or mixed curves; inactive = no such curve, though single readings can be large; an effect the other way counts as inactive or inconclusive.

How the values were obtained:
[1] = qHTS assay to identify small molecule antagonists of the glucocorticoid receptor (GR) signaling pathway - cell viability counter screen (AID 720693); also: nearly all actives have a fitted effect of over 55% in size; also: potency is read from the fitted curve at half-maximal effect
[2] = qHTS assay for identifying genotoxic compounds that show differential cytotoxicity against isogenic chicken DT40 cell lines with known DNA damage response pathways - wild type cell line (AID 743012); also: nearly all actives have a fitted effect of over 60% in size; also: potency is read from the fitted curve at half-maximal effect
How it was run: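 Using parental DT40 (300 cells/well), compounds delivered in DMSO incubate 40 h at 37 C/5% CO2. CellTiter-Glo reagent then stands 30 min at room temperature, and luminescence gives cell viability.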

[3] = qHTS assay for identifying genotoxic compounds that show differential cytotoxicity against isogenic chicken DT40 cell lines with known DNA damage response pathways - Rev3 mutant cell line (AID 743014); also: nearly all actives have a fitted effect of over 55% in size; also: potency is read from the fitted curve at half-maximal effect
[4] = qHTS assay for identifying genotoxic compounds that show differential cytotoxicity against isogenic chicken DT40 cell lines with known DNA damage response pathways - Rad54/Ku70 mutant cell line (AID 743015); also: nearly all actives have a fitted effect of over 60% in size; also: potency is read from the fitted curve at half-maximal effect
[5] = qHTS assay to identify small molecule antagonists of the androgen receptor (AR) signaling pathway - cell viability counter screen (AID 743033; also: nearly all actives have a fitted effect of over 45% in size; also: potency is read from the fitted curve at half-maximal effect)
[6] = target: Androgen receptor (Homo sapiens) (UniProt P10275); experiment: qHTS assay to identify small molecule agonists of the androgen receptor (AR) signaling pathway using the MDA cell line (AID 743040; also: nearly all actives have a fitted effect of over 20% in size)
Chain of Androgen receptor (Homo sapiens) (P10275 whole entry, looked up): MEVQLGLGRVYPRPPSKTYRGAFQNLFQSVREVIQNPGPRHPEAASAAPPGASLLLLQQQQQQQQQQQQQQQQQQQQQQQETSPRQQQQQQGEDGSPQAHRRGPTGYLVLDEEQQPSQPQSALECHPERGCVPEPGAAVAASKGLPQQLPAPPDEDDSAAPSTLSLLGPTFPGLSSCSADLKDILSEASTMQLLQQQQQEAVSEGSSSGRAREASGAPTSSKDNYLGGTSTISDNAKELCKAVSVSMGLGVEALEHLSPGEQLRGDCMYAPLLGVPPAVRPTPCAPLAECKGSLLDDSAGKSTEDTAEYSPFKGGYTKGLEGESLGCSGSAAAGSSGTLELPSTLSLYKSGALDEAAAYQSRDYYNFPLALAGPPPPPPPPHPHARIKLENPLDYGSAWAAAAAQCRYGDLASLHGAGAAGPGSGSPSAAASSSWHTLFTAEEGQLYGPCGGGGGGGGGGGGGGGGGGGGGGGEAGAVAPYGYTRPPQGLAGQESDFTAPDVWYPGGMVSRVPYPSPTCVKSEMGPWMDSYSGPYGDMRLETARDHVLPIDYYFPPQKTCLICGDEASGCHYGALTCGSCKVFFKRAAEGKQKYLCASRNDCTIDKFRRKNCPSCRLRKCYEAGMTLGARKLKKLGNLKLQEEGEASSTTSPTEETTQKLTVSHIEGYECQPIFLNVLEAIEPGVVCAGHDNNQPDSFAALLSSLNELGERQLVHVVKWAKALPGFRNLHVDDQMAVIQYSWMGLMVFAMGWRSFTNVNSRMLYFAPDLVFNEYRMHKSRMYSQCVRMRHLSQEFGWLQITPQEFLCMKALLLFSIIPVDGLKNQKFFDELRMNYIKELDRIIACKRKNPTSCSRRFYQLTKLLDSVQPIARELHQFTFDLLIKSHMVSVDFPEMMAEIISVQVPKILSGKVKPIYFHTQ
How it was run: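 After a 5 h incubation at 37C and 0% CO2, MDA-kb2 reporter cells were dosed with compounds in DMSO and kept 16 h under the same conditions. Luciferase activity was then read as luminescence with ONE-Glo.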

[7] = target: Androgen receptor (Homo sapiens) (UniProt P10275); experiment: qHTS assay to identify small molecule antagonists of the androgen receptor (AR) signaling pathway using the MDA cell line (AID 743042; also: potency is read from the fitted curve at half-maximal effect; nearly all actives have a fitted effect of over 55% in size)
How it was run: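 Antagonist mode: compounds plus R1881 agonist added to MDA-kb2 AR-luc cells, incubated 16 h at 37C. Luciferase reporter luminescence quantified, with multiplexed CellTiter-Fluor readout for cell viability.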

[8] = qHTS assay to identify small molecule antagonists of the androgen receptor (AR) signaling pathway using the MDA cell line - cell viability counter screen (AID 743041; also: nearly all actives have a fitted effect of over 45% in size; also: potency is read from the fitted curve at half-maximal effect)
How it was run: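 R1881-driven MDA-kb2 AR-luc cells, 3,000/well, were dosed with library compounds for 16 h; cell health came from CellTiter-Fluor fluorescence in the reporter wells.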

Compound	Potency [1]	Potency [2]	Potency [3]	Potency [4]	Potency [5]	outcome [6]	Potency [7]	Potency [8]
O=Nc1ccc(Nc2ccccc2)cc1	inactive	3.88 µM (active) and 3.06 µM (active)	1.23 µM (active) and 1.72 µM (active)	3.08 µM (active) and 2.17 µM (active)	17.5 µM (active) and 30.9 µM (active)	inactive	54.8 µM (active)	–
O=C(Cl)c1cccc(C(=O)Cl)c1	inactive	inactive	inactive	inactive	inactive	–	–	inactive
C=C(C)C1CC=C(C)C(OC(C)=O)C1 (stereo not drawn)	inactive	inactive	inactive	inactive	inactive	–	–	inactive
CCCCC/C=C/CC1CC(=O)OC1=O (stereo not drawn)	inactive	inactive	inactive	inactive	inactive	–	–	inactive
NC(N)=Nc1nc(CSCC/C(N)=N/S(N)(=O)=O)cs1	inactive	inactive	inactive	inactive	inactive	–	–	inactive
CCCCCCC(O)CCCCCCCCCCC(=O)O (stereo not drawn)	inactive	inactive	inactive	inactive and 48.6 µM (active)	inactive	–	–	inactive
CC(C)(C)NC(=O)[C@@H]1CN(Cc2cccnc2)CCN1C[C@@H](O)C[C@@H](Cc1ccccc1)C(=O)N[C@H]1c2ccccc2C[C@H]1O	inactive	23.7 µM (active) and inactive	23.7 µM (active) and inactive	18.8 µM (active)	inactive	–	–	inactive
CCCCCCCCCCCCCC[P+](CCCC)(CCCC)CCCC	9.72 µM (active) and 4.9 µM (active)	192 nM (active) and 86.3 nM (active)	85.8 nM (active) and 61.1 nM (active)	76.5 nM (active) and 54.5 nM (active)	866 nM (active) and 977 nM (active)	inactive	2.16 µM (active) and 1.54 µM (active)	21.6 µM (active) and 6.11 µM (active)
CCCCC(CC)COC(=O)CC(C(=O)OCC(CC)CCCC)S(=O)(=O)O (stereo not drawn)	inactive	inactive	inactive	inactive and 43.3 µM (active)	inactive	–	–	inactive
O	inactive	inactive and 13.9 µM (active)	inactive and 9.81 µM (active)	inactive	inactive	–	–	inactive
CCC(C)(C)C(=O)O[C@H]1C[C@@H](C)C=C2C=C[C@H](C)[C@H](CC[C@@H]3C[C@@H](O)CC(=O)O3)[C@H]21	inactive	2.17 µM (active)	154 nM (active)	1.09 µM (active)	inactive	–	–	inactive
Oc1c(Cl)cc(Cl)cc1Sc1cc(Cl)cc(Cl)c1O	19.5 µM (active) and 28 µM (active) and 21.9 µM (active)	11.9 µM (active) and 27.4 µM (active) and 17.2 µM (active)	17.3 µM (active) [middle of 4 runs]	17.3 µM (active) [middle of 4 runs]	6.18 µM (active) and 8.85 µM (active) and 6.16 µM (active)	–	–	55.4 µM (active)
c1ccc2c(c1)-c1cccc3c1c-2cc1ccccc13	inactive	inactive	inactive	inactive	inactive	–	–	inactive
CC(C)CCCCCCc1ccc(O)cc1	25 µM (active)	21.1 µM (active) and 62.2 µM (active) and 27.3 µM (active)	11.9 µM (active) and 17.5 µM (active) and 30.6 µM (active)	21.1 µM (active) and 62.2 µM (active) and 27.3 µM (active)	inactive	–	–	inactive
CC(COc1ccccc1)N(CCCl)Cc1ccccc1 (stereo not drawn)	inactive	21.1 µM (active) and 27.3 µM (active)	13.3 µM (active) and 34.7 µM (active) and 5.45 µM (active)	23.7 µM (active) and 15.4 µM (active)	inactive	–	–	inactive
Cc1cc(OCCOCC[N+](C)(C)Cc2ccccc2)ccc1C(C)(C)CC(C)(C)C	21.3 µM (active) and 17.3 µM (active)	841 nM (active) and 1.21 µM (active)	1.19 µM (active) and 682 nM (active)	1.06 µM (active) and 765 nM (active)	16.9 µM (active) and 15.4 µM (active)	inactive	18.8 µM (active) and 12.1 µM (active)	24.2 µM (active)
CC(C)(c1ccccc1)c1ccc(Nc2ccc(C(C)(C)c3ccccc3)cc2)cc1	inactive	inactive and 54.5 µM (active)	inactive and 54.5 µM (active)	inactive and 61.1 µM (active)	inactive	–	–	inactive
NCCO	inactive	inactive	inactive and 68.6 µM (active)	inactive	inactive	–	–	inactive
COc1ccc(COC(C)=O)cc1	inactive	inactive	inactive	inactive	inactive	–	–	inactive
CC(=O)CC(=O)Nc1ccc2[nH]c(=O)[nH]c2c1	inactive	inactive	inactive	inactive	inactive	–	–	inactive
Cc1cc(C2(c3cc(C)c(O)cc3C)OS(=O)(=O)c3ccccc32)c(C)cc1O	inactive	inactive	inactive	inactive	inactive	–	–	30.6 µM (active)

Compound	Potency [1]	Potency [2]	Potency [3]	Potency [4]	Potency [5]	outcome [6]	Potency [7]	Potency [8]
C=CS(=O)(=O)O	inactive	inactive	inactive	inactive	inactive	–	–	inactive
c1cnc2cc3c(cc2n1)C1CNCC3C1	inactive	inactive	inactive	inactive	–	–	–	inactive
CCn1cc(C(=O)O)c(=O)c2cc(F)c(N3CCNC(C)C3)c(F)c21 (stereo not drawn)	inactive	26.6 µM (active)	inactive	inactive	inactive	–	–	inactive
C=CC(=O)OCCCCCCCC	inactive	inactive	inactive	inactive	inactive	–	–	inactive
CC(C)(C)c1ccccc1	inactive	inactive	inactive	inactive	inactive	–	–	inactive
Cc1cc(C(C)(C)C)c(O)c(C(C)(C)C)c1	inactive	inactive	inactive and 30.6 µM (active)	inactive and 27.3 µM (active)	inactive	–	–	inactive
CCCCN(CCO)CCCC	inactive	inactive	inactive	inactive	inactive	–	–	inactive
CC1=C(C=O)C(C)(C)CC=C1	inactive	inactive	inactive	inactive	inactive	–	–	inactive
CCOC(=O)C(C)C(C)=O (stereo not drawn)	inactive	inactive	inactive	inactive	inactive	–	–	inactive
COc1nc(C)nc(Cl)c1NC1=NCCN1	inactive	inactive	inactive	inactive	inactive	–	–	inactive
CC[C@]1(O)C[C@@H]2CN(CCc3c([nH]c4ccccc34)[C@@](C(=O)OC)(c3cc4c(cc3OC)N(C)[C@H]3[C@@](O)(C(=O)OC)[C@H](OC(C)=O)[C@]5(CC)C=CCN6CC[C@]43[C@@H]65)C2)C1	inactive	53.1 nM (active) and 29.8 nM (active)	53.1 nM (active) and 29.8 nM (active)	75 nM (active) and 53.1 nM (active)	–	–	–	inactive
CC(=O)C1=C(C)[C@@H]2C[C@@]3(C1)[C@H](C)CC[C@H]3C2(C)C	inactive	inactive	inactive	inactive	inactive	–	–	inactive
c1cc(C(c2ccc(OCC3CO3)cc2)C(c2ccc(OCC3CO3)cc2)c2ccc(OCC3CO3)cc2)ccc1OCC1CO1 (stereo not drawn)	inactive	20.1 µM (active) and 3.43 µM (active)	357 nM (active) and 385 nM (active)	–	inactive	–	–	inactive
NC(Cc1ccc(Cl)cc1)C(=O)O (stereo not drawn)	inactive	inactive	–	inactive	inactive	–	–	–
O=C1OC2(c3ccc(O)cc3Oc3cc(O)ccc32)c2ccccc21	inactive	inactive	inactive	–	inactive	–	–	–
O=C1Nc2ccccc2C1(c1ccc(O)cc1)c1ccc(O)cc1	inactive	68.6 µM (active)	61100 nM (active)	–	inactive	–	–	–
O=c1n(CC2CO2)c(=O)n(CC2CO2)c(=O)n1CC1CO1 (stereo not drawn)	inactive	376 nM (active) and 193 nM (active)	53.1 nM (active) and 38.6 nM (active)	–	inactive	–	–	inactive
c1ccc2c(c1)CCCC2C1=NCCN1 (stereo not drawn)	inactive	inactive	inactive	–	inactive	–	–	inactive
Cc1cccc2n[nH]nc12	inactive	inactive	inactive	–	inactive	–	–	inactive
C=C(C)C(=O)O	inactive	inactive	inactive	–	inactive	–	–	inactive
